# Source: PubChem BioAssay AID686971 (National Center for Advancing Translational Sciences (NCATS), 2013)
# The whole screen tested about 360,000 compounds, of which about 7,500 (2.1%) were called active. Not shown: some 8% with an inconclusive outcome. The call rests on the fitted dose curve; in most records, active means well fitted cell-killing curve with a large enough effect; inconclusive means small, poorly fitted or top-dose-only effect, or effect the other way, or another doubt; inactive means no such curve, though single readings can be large or run the other way. The entries come from a sample that favours actives as a whole.
# Assay: qHTS for induction of synthetic lethality in tumor cells producing 2HG: qHTS for the HT-1080-IDH1KD cell line;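 on activity, negative = toxicity: 0% = DMSO wells and -100% = cell-free medium wells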
# Conditions: HT-1080 IDH1 knockdown viability, ATP luminescence, 48 h; series mostly up to 46.1 µM; activity, negative = toxicity: at the top concentration
# Method in brief: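 Using the IDH1-knockdown HT-1080 line run in the same batch and compound series as the NT line, viability after 48 h at 37 °C was determined by CellTiter-Glo luminescence and expressed as % activity.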
# Potency means the concentration at half of the fitted maximal effect.
SMILES,"activity, negative = toxicity",Potency
Cc1cc(C)n2c(Nc3c(C)cccc3C)c(CCc3ccccc3)nc2n1,-3.88% (inactive),–
Cc1cccc(CS(=O)(=O)c2ncc(Cl)c(C(=O)Nc3ccc(F)cc3)n2)c1,–,16.4 µM (active)
O=C(C1CCCO1)N1CCN(C(=O)C23CC4CC(CC(C4)C2)C3)CC1 (stereo unspecified),14.9% (inactive),–
O=C(NCc1ccc(F)cc1)c1cc(C2CCCCN2C(=O)C2CCCCC2)on1 (stereo unspecified),-11.2% (inactive),–
CC(C)(C)C(=O)Cn1c(NCCO)nc2ccccc21,2.2% (inactive),–
COc1ccc(C(O)C(O)(C(=O)OC(C)C)c2ccc(C)cc2)cc1 (stereo unspecified),-1.24% (inactive),–
CC(C)Oc1cc(F)ccc1-c1cc(C(=O)Nc2ccc(F)cc2)[nH]n1,23.9% (inactive),–
Cc1nccn1-c1ccc(NC(=O)[C@H]2O[C@@H](n3cnc4c(N)ncnc43)[C@H](O)[C@@H]2O)cc1,19.9% (inactive),–
CC1(C)CN(Cc2cccnc2)C(=O)[C@H]1CC(=O)Nc1ccc(Br)cc1,0.941% (inactive),–
C[C@@H]1CC[C@@]2(OC1)O[C@H]1C[C@H]3[C@@H]4CC=C5C[C@@H](O)[C@H](O)C[C@]5(C)C4CC[C@]3(C)[C@H]1[C@@H]2C (stereo partly specified),0% (inactive),–
O=C(N=C1SC2CS(=O)(=O)CC2N1Cc1ccccc1)c1ccccc1 (stereo unspecified),-1.6% (inactive),–
CCC(c1nc2ccccc2[nH]1)n1c(=O)c(-c2cccs2)nc2ccccc21 (stereo unspecified),-15.1% (inactive),–
CCc1ccc2c(c1)NC(=O)C2(C)Cc1ccc(OC(F)(F)F)cc1 (stereo unspecified),–,23.1 µM (active)
CCC(C)N(C(=O)CSc1nnnn1-c1ccccc1OC)C1CCS(=O)(=O)C1 (stereo unspecified),2.01% (inactive),–
COCCSc1nnc(NC(=O)CCS(=O)(=O)Cc2ccccc2)s1,-2.55% (inactive),–
O=S(=O)(NCc1cccnc1)c1ccc(Br)s1,1.62% (inactive),–
CCc1nc2ccc(C(=O)N3CCN(S(=O)(=O)CC)CC3)cn2c1N(C=O)CCC(C)C,1.95% (inactive),–
CN(c1ccccc1)S(=O)(=O)c1ccc(Cl)c(C(=O)NCCc2c[nH]c3ccccc23)c1,-8.58% (inactive),–
CCOC(=O)N1C(=O)C[C@](Sc2ccc(C)cc2)(C(=O)OC)[C@H]1c1ccccc1,0.152% (inactive),–
Cc1ccc(-c2ccc(CN3C(C(C)C)C(=O)N(Cc4cn(CCC5OCCCO5)nn4)CCS3(=O)=O)cc2)cc1 (stereo unspecified),-7.51% (inactive),–
COC(=O)c1cc(NC(=O)Cc2ccccc2[N+](=O)[O-])ccc1Cl,0.649% (inactive),–

SMILES,"activity, negative = toxicity",Potency
CCNC(=O)C1CCCN(C(=O)c2ccc(OC)cc2OC)CC1 (stereo unspecified),10.3% (inactive),–
CCN1CCN(c2cc3nc(C)n(Cc4ccccc4)c(=O)c3cc2NC(=O)c2ccccc2F)CC1,–,20.6 µM (active)
Cn1c(=O)n(Cc2ccco2)c(=N)c2c3c(sc21)CCCC3,-10% (inactive),–
COc1ccc(CCNC(=O)CN(c2ccccc2)S(=O)(=O)c2ccccc2)cc1,-17.4% (inactive),–
CS(=O)(=O)N(CC(O)Cn1c2ccccc2c2ccccc21)c1cccc2ccccc12 (stereo unspecified),–,20.6 µM (active)
Cc1oc2c(F)c(F)c(F)c(F)c2c1S(=O)(=O)Nc1cccc(C(F)(F)F)c1,–,18.4 µM (active)
CCN(CC)C(=O)N(CC)Cc1ccccc1,2.96% (inactive),–
CCN(CC)C(=O)C1=C(C)N(Cc2ccc(F)cc2)C(=O)C(CC(=O)NCc2cccc3ccccc23)C1 (stereo unspecified),-2.6% (inactive),–
N#Cc1ccc(C(C(=O)NCc2ccccc2)n2c(=O)c(-c3ccco3)nc3ccccc32)cc1 (stereo unspecified),-2.37% (inactive),–
CN(Cc1ccccc1)C(=O)CCC1CCN(C(=O)c2ccco2)CC1,0.423% (inactive),–
CCCNC(=O)C1CC(=O)N(c2ccc(OCc3ccccc3)cc2)C1 (stereo unspecified),-6.41% (inactive),–
Cn1cnc(S(=O)(=O)N2C[C@@H](O)COC[C@@H]3O[C@H](CC(=O)NC4CCC4)CC[C@H]32)c1,25.4% (inactive),–
O=C(NC1CCN(Cc2ccccc2)CC1)c1cc(Br)c(Br)[nH]1,-5.71% (inactive),–
Nc1c(C(=O)NCc2ccccc2)nnn1Cc1cccc(Cl)c1,–,14.6 µM (active)
CSc1nc(-c2ccccc2)nc(C(Cl)Cl)n1,–,18.4 µM (active)
O=C(/C=C/[C@H]1O[C@@H](n2ccc(=O)[nH]c2=O)[C@H](O)[C@@H]1O)NCc1ccccn1,18.2% (inactive),–
CC(C)/C=N/NC(=O)c1cc(Br)ccc1O,4.46% (inactive),–
CCCc1ccc(C(O)c2ncc(-c3cccc(OC)c3)[nH]2)cc1 (stereo unspecified),-10.3% (inactive),–
COc1ccc(NC(=S)NCc2cccs2)c(OC)c1,6.2% (inactive),–
CC[C@@H]1CC2=C(C(=O)OC(C)(C)O2)[C@@H](CC)O1,-0.785% (inactive),–
CCOC(=O)C1CCCN(C(=O)c2ccc(C)c(F)c2)CC1 (stereo unspecified),1.99% (inactive),–

SMILES,"activity, negative = toxicity",Potency
O=C(Nc1ccc(Br)cn1)c1ccc([N+](=O)[O-])o1,–,10.3 µM (active)
CCCCN1CC(COCc2ccccc2)OCCS1(=O)=O (stereo unspecified),8.5% (inactive),–
CSc1ncnc2c1ncn2CCCNCc1cccs1,-0.667% (inactive),–
CCC(C)C(CO)NC(=O)/C=C/[C@H]1O[C@@H](n2cnc3c(NC(=O)c4ccccc4)ncnc32)[C@H](O)[C@@H]1O (stereo partly specified),-2.07% (inactive),–
Cc1c(CN2CCC(CO)(CCOc3ccccc3)CC2)[nH]c2ccc(Cl)cc12,–,23.1 µM (active)
CCOC(=O)c1c(NC(=S)SC)sc(C(=O)N2CCc3ccccc3C2)c1C,-7.65% (inactive),–
CCc1nc2c(=O)[nH]cnc2o1,6.79% (inactive),–
CCCNC(=O)C1(C)CCN(C(=O)c2cc(F)ccc2C)C1 (stereo unspecified),28.1% (inactive),–
COc1ccccc1N1CCN(C(=O)c2ccc(Cl)c(S(=O)(=O)N3CCCC3)c2)CC1,-0.548% (inactive),–
COc1ccc(C(=O)N/N=C2\CCS(=O)(=O)c3ccc(F)cc32)cc1OC,–,20.6 µM (active)
COc1ccc(-c2cc(C)nc3nc(N)nn23)cc1,-1.58% (inactive),–
Cc1ccc(-c2csc(-c3c[nH]c4ccccc34)n2)cc1,-7.85% (inactive),–
COc1ccc(CNC(=O)CCN2C(=O)c3ccccc3C2=O)cc1,17.2% (inactive),–
C[C@H](CO)N1C[C@H](C)[C@@H](CN(C)C(=O)C2CCCCC2)OCc2cnnn2CCCC1=O,3.05% (inactive),–
O=C(NC1CCCCC1)C(c1cc2ccccc2o1)n1c(=O)c(-c2ccco2)nc2ccccc21 (stereo unspecified),-16.8% (inactive),–
CC(=O)OC1CCC2(C)C(=CCC3C4CC(=O)N(O)C(=O)C4(C)CCC32)C1 (stereo unspecified),–,25.9 µM (active)
Cc1[nH]n(-c2ccc([N+](=O)[O-])cc2)c(=O)c1C=NCCN1CCN(C(=O)c2ccccc2F)CC1,-28.4% (inactive),–
COc1ccc(N)cc1NC(=O)CN1CCOCC1,1.47% (inactive),–
COc1ccc2c(CC(=O)N3CCc4cc(OC)c(OC)cc4C3)coc2c1,-17.6% (inactive),–
